Measurements published in PubChem BioAssay (EPA / NIEHS).
Values joined by “and” are separate entries in the source; they are usually repeats but may differ in a detail not shown here. Equal values may be shown once. The source holds several records for some structures; these can differ, active in one and inactive in another. Active and inactive are the calls of the source. The calls were made as follows: active = hit-call score of the fitted dose curve at least 0.9, where 1 is the maximum; inactive = score below 0.9.

Tests used:
[1] = read-out: Plasminogen Activator Inhibitor-1 (PAI1), SERPINE1 (gene 5054); assay: BSK_BF4T_PAI1: BioMAP Diversity Plus: BF4T Assay for Plasminogen Activator Inhibitor-1 (PAI1) Biomarker Activity (AID 2284273); conditions: primary human bronchial epithelial cells with fibroblasts
Summary of the method: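 Co-culture of human bronchial epithelial cells and dermal fibroblasts exposed to compound for 24 h. PAI-1 measured by ELISA; activity fitted in positive direction versus DMSO. Parallel SRB staining assessed overt cytotoxicity.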

[2] = BSK_BF4T_SRB: Viability Assessment in the BioMAP Diversity Plus: BF4T Assay (AID 2284274); conditions: primary human bronchial epithelial cells with fibroblasts
Summary of the method: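 Co-culture of human bronchial epithelial cells and dermal fibroblasts (BioMAP BF4T) exposed 24 h. Total protein by sulforhodamine B staining (0.1% SRB after 10% TCA fixation, 560 nm) in parallel cultures; fitted vs DMSO.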

[3] = read-out: Matrix Metallopeptidase 9 (MMP9), MMP9 (gene 4318); assay: BSK_BF4T_MMP9: BioMAP Diversity Plus: BF4T Assay for Matrix Metallopeptidase 9 (MMP9) Biomarker Activity (AID 2284276); conditions: primary human bronchial epithelial cells with fibroblasts
Summary of the method: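 Co-culture of human bronchial epithelial cells and dermal fibroblasts dosed for 24 h; MMP-9 quantified by ELISA and fitted upward versus DMSO. Cytotoxicity monitored in parallel cultures by SRB total-protein staining at the biomarker time point.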

[4] = read-out: Interleukin-8 (IL8), CXCL8 (gene 3576); assay: BSK_IMphg_IL8: BioMAP Diversity Plus: IMphg Assay for Interleukin-8 (IL8) Biomarker Activity (AID 2284277); conditions: primary human endothelial cells with macrophages
Summary of the method: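 Co-culture of human venular endothelial cells and macrophages exposed to chemicals for 24 h; IL-8 quantified by ELISA and compared against the DMSO baseline, with SRB total-protein staining in parallel cultures for cytotoxicity.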

[5] = read-out: Intercellular Adhesion Molecule 1 (ICAM1), ICAM1 (gene 3383); assay: BSK_BE3C_ICAM1: BioMAP Diversity Plus: BE3C Assay for Intercellular Adhesion Molecule 1 (ICAM1) Biomarker Activity (AID 2284278); conditions: primary human bronchial epithelial cells;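 also: cell-surface ICAM-1 protein level quantified by ELISA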
Summary of the method: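 Measured by ELISA: ICAM-1 expressed by primary human bronchial epithelial cells 24 h after compound treatment, with upward-direction fitting versus DMSO vehicle.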

[6] = read-out: Interferon-inducible T-cell alpha chemoattractant (ITAC), CXCL11 (gene 6373); assay: BSK_BE3C_ITAC: BioMAP Diversity Plus: BE3C Assay for Interferon-inducible T-cell alpha chemoattractant (ITAC) Biomarker Activity (AID 2284279); conditions: primary human bronchial epithelial cells
Summary of the method: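 Steps: dose human bronchial epithelial cells with chemical; incubate 24 h; measure I-TAC by ELISA; fit endpoint in positive direction against DMSO control. Cytotoxicity was checked in parallel cultures by SRB staining at harvest.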

[7] = read-out: Interleukin-8 (IL8), CXCL8 (gene 3576); assay: BSK_BE3C_IL8: BioMAP Diversity Plus: BE3C Assay for Interleukin-8 (IL8) Biomarker Activity (AID 2284280); conditions: primary human bronchial epithelial cells
Summary of the method: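 Primary human bronchial epithelial cells (BE3C system) exposed 24 h; IL-8 measured by ELISA and fitted in positive direction versus DMSO. Overt cytotoxicity assessed by SRB total-protein staining in parallel cultures.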

[8] = read-out: Epidermal growth factor receptor (EGFR), EGFR (gene 1956); assay: BSK_BE3C_EGFR: BioMAP Diversity Plus: BE3C Assay for Epidermal growth factor receptor (EGFR) Biomarker Activity (AID 2284281); conditions: primary human bronchial epithelial cells
Summary of the method: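 Human primary bronchial epithelial cells (BE3C system) dosed with chemicals; EGFR measured by ELISA at 24 h, fitted in the positive direction relative to DMSO. Cytotoxicity tracked in parallel cultures by SRB total-protein staining.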

KRT18 (gene 3875) = assay: BSK_BE3C_Keratin818: BioMAP Diversity Plus: BE3C Assay for Keratin 818 Biomarker Activity (AID 2284282); conditions: primary human bronchial epithelial cells
Summary of the method: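 BE3C: human bronchial epithelial primary cells, 24 h exposure, Keratin 8/18 ELISA; DMSO = negative control/baseline; cytotoxicity by parallel SRB stain (0.1% SRB after 10% TCA fixation, 560 nm).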

[9] = read-out: Matrix Metallopeptidase 9 (MMP9), MMP9 (gene 4318); assay: BSK_BE3C_MMP9: BioMAP Diversity Plus: BE3C Assay for Matrix Metallopeptidase 9 (MMP9) Biomarker Activity (AID 2284283); conditions: primary human bronchial epithelial cells
Summary of the method: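 Human primary bronchial epithelial cells exposed 24 h to compound. MMP9 quantified by ELISA. SRB total-protein staining of parallel cultures assesses cytotoxicity. Positive-direction fit relative to DMSO.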

[10] = read-out: Plasminogen activator inhibitor-1 (PAI1), SERPINE1 (gene 5054); assay: BSK_CASM3C_PAI1: BioMAP Diversity Plus: CASM3C Assay for Plasminogen activator inhibitor-1 (PAI1) Biomarker Activity (AID 2284284); conditions: primary human coronary artery smooth muscle cells;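 also: PAI-1 protein level measured by ELISA 24 h after dosing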
[11] = read-out: Monocyte Chemoattractant Protein-1 (MCP1), CCL2 (gene 6347); assay: BSK_hDFCGF_MCP1: BioMAP Diversity Plus: hDFCGF Assay for Monocyte Chemoattractant Protein-1 (MCP1) Biomarker Activity (AID 2284285); conditions: primary human foreskin fibroblasts
Summary of the method: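 Human foreskin fibroblasts (hDFCGF system) were exposed to compound and secreted MCP-1 was measured by ELISA after 24 hours. Activity was fitted relative to DMSO. Cytotoxicity was checked by SRB total-protein staining in parallel cultures.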

[12] = read-out: Intercellular Adhesion Molecule 1 (ICAM1), ICAM1 (gene 3383); assay: BSK_hDFCGF_ICAM1: BioMAP Diversity Plus: hDFCGF Assay for Intercellular Adhesion Molecule 1 (ICAM1) Biomarker Activity (AID 2284287); conditions: primary human foreskin fibroblasts
Summary of the method: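 Primary human foreskin fibroblasts (hDFCGF system) dosed with chemical; ICAM-1 quantified by ELISA at 24 h relative to DMSO. Parallel SRB total-protein staining to assess overt cytotoxicity.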

CD40, CD40 (gene 958) = assay: BSK_IMphg_CD40: BioMAP Diversity Plus: IMphg Assay for CD40 Biomarker Activity (AID 2284288); conditions: primary human endothelial cells with macrophages
Summary of the method: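 Venular endothelial cells co-cultured with macrophages (human primary), CD40 measured by ELISA 24 h after dosing. Positive-direction fit vs DMSO baseline; cytotoxicity tracked by SRB total-protein staining in parallel cultures.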

[13] = read-out: Interleukin-1 alpha (IL1a), IL1A (gene 3552); assay: BSK_IMphg_IL1a: BioMAP Diversity Plus: IMphg Assay for Interleukin-1 alpha (IL1a) Biomarker Activity (AID 2284290); conditions: primary human endothelial cells with macrophages
Summary of the method: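 Human venular endothelial cells co-cultured with macrophages, IMphg system. IL-1α is measured by ELISA 24 h after dosing and fitted in the positive direction against DMSO. Cytotoxicity is assessed by SRB staining of parallel cultures.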

[14] = read-out: E-selectin (Homo sapiens) (UniProt P16581); assay: BSK_IMphg_ESelectin: BioMAP Diversity Plus: IMphg Assay for Eselectin Biomarker Activity (AID 2284291); conditions: primary human endothelial cells with macrophages
Summary of the method: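 Human venular endothelial cell–macrophage co-culture, E-selectin measured by ELISA 24 h after chemical dosing. Signal fitted in the positive direction against DMSO as negative control and baseline.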

[15] = BSK_IMphg_SRB: Viability Assessment in the BioMAP Diversity Plus: IMphg Assay (AID 2284292); conditions: primary human endothelial cells with macrophages;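 also: measured one day after compound addition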
Summary of the method: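 Human venular endothelial cells with macrophages, 24 h after chemical dosing; total protein by 0.1% SRB staining after 10% TCA fixation, read at 560 nm. Positive-direction fitting versus DMSO baseline.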

[16] = read-out: Macrophage colony-stimulating factor (MCSF), CSF1 (gene 1435); assay: BSK_IMphg_MCSF: BioMAP Diversity Plus: IMphg Assay for Macrophage colony-stimulating factor (MCSF) Biomarker Activity (AID 2284293); conditions: primary human endothelial cells with macrophages
Summary of the method: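 Co-culture of human venular endothelial cells and macrophages, 24 hours of chemical exposure. M-CSF quantified by ELISA, with parallel SRB total-protein staining for cytotoxicity; activity fitted relative to DMSO.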

[17] = read-out: Interleukin-10 (IL10), IL10 (gene 3586); assay: BSK_IMphg_IL10: BioMAP Diversity Plus: IMphg Assay for Interleukin-10 (IL10) Biomarker Activity (AID 2284294); conditions: primary human endothelial cells with macrophages
Summary of the method: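 Human venular endothelial cells cocultured with macrophages, dosed 24 h; IL-10 measured by ELISA, activity relative to DMSO. Cytotoxicity assessed in parallel cultures by sulforhodamine B total-protein staining.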

[18] = read-out: Thrombomodulin, THBD (gene 7056); assay: BSK_LPS_Thrombomodulin: BioMAP Diversity Plus: LPS Assay for Thrombomodulin Biomarker Activity (AID 2284296); conditions: primary human HUVEC with PBMC
Summary of the method: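 Human umbilical vein endothelial cells co-cultured with PBMC and stimulated with LPS; cell-surface thrombomodulin measured by ELISA 24 hours after compound. Gain or loss versus DMSO; cytotoxicity checked by SRB staining in parallel cultures.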

Measured: AC50

Chain of E-selectin (Homo sapiens) (P16581 whole entry, looked up): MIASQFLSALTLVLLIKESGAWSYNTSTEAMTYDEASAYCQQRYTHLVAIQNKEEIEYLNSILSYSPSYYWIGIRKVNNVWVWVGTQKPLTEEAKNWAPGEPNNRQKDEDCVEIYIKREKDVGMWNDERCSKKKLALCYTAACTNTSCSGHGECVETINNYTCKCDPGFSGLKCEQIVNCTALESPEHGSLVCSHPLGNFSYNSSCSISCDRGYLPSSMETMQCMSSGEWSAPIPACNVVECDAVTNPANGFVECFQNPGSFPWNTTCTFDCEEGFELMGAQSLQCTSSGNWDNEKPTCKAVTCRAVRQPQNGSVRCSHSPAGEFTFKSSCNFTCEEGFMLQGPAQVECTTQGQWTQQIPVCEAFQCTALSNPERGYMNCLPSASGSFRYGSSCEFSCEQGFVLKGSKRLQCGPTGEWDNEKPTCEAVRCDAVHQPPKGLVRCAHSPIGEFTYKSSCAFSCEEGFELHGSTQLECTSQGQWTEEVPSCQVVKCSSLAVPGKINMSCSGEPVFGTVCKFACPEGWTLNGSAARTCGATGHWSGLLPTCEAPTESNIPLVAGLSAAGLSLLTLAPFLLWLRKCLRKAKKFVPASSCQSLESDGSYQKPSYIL

OCCC(F)(F)C(F)(F)C(F)(F)C(F)(F)F
inactive: [1] | [2] | [3] | [4] | [5] | [6] | [7] | [8] | KRT18 (gene 3875) | [9] | [10] | [11] | [12] | CD40, CD40 (gene 958) | [13] | [14] | [15] | [16] | [17] | [18]

FC(F)(F)C(F)(F)C(F)(F)C(F)(F)C(F)(F)C(F)(F)I
inactive: [1] | [2] | [3] | [4] | [5] | [6] | [7] | [8] | KRT18 (gene 3875) | [9] | [10] | [11] | [12] | CD40, CD40 (gene 958) | [13] | [14] | [15] | [16] | [17] | [18]
active: [11] 28.2 µM

FC(F)=C(F)C(F)(F)C(F)(F)C(F)(F)C(F)(F)C(F)(F)C(F)(F)F
inactive: [1] | [2] | [3] | [4] | [5] | [6] | [7] | [8] | KRT18 (gene 3875) | [9] | [10] | [11] | [12] | CD40, CD40 (gene 958) | [13] | [14] | [15] | [16] | [17] | [18]

NCC(F)(F)C(F)(F)C(F)(F)C(F)(F)F
inactive: [1] | [2] | [3] | [4] | [5] | [6] | [7] | [8] | KRT18 (gene 3875) | [9] | [10] | [11] | [12] | CD40, CD40 (gene 958) | [13] | [14] | [15] | [16] | [17] | [18]

O=C(Cl)C(F)(F)C(F)(F)C(F)(F)C(=O)Cl
inactive: [1] | [2] | [3] | [4] | [5] | [6] | [7] | [8] | KRT18 (gene 3875) | [9] | [10] | [11] | [12] | CD40, CD40 (gene 958) | [13] | [14] | [15] | [16] | [17] | [18]

FC(F)(F)COC(OCC(F)(F)F)OCC(F)(F)F
inactive: [1] | [2] | [3] | [4] | [5] | [6] | [7] | [8] | KRT18 (gene 3875) | [9] | [10] | [11] | [12] | CD40, CD40 (gene 958) | [13] | [14] | [15] | [16] | [17] | [18]

C[Si](C)(C)C(F)(F)C(F)(F)C(F)(F)F
inactive: [1] | [2] | [3] | [4] | [5] | [6] | [7] | [8] | KRT18 (gene 3875) | [9] | [10] | [11] | [12] | CD40, CD40 (gene 958) | [13] | [14] | [15] | [16] | [17] | [18]

OC(O)(C(F)C(O)(O)C(F)(F)F)C(F)(F)F
active: [4] 50.1 µM | [7] 22 µM | [17] 25 µM and 22.2 µM
inactive: [1] | [2] | [3] | [4] | [5] | [6] | [7] | [8] | KRT18 (gene 3875) | [9] | [10] | [11] | [12] | CD40, CD40 (gene 958) | [13] | [14] | [15] | [16] | [18]

FC(F)C(F)(F)COCC1CO1 (centres undefined)
inactive: [1] | [2] | [3] | [4] | [5] | [6] | [7] | [8] | KRT18 (gene 3875) | [9] | [10] | [11] | [12] | CD40, CD40 (gene 958) | [13] | [14] | [15] | [16] | [17] | [18]

O=S(=O)(O)CCC(F)(F)C(F)(F)C(F)(F)C(F)(F)C(F)(F)C(F)(F)F
inactive: [1] | [2] | [3] | [4] | [5] | [6] | [7] | [8] | KRT18 (gene 3875) | [9] | [10] | [11] | [12] | CD40, CD40 (gene 958) | [13] | [14] | [15] | [16] | [17] | [18]
active: [18] 0.227 µM
